Legend:
Assay in all cases: DAPPL (digital affinity profiling via proximity ligation, sequencing); 10 mM Tris-HCl pH 7.5, 50 mM NaCl, 1 mM DTT, 4% glycerol, room temperature, 30 min; GST-TFs on glutathione beads, 16-mer random dsDNA library, 0.1% formaldehyde crosslink after washing; high values mean tight binding
[1] = target: T1, FEV (Homo sapiens, UniProt Q99581 1-238); details: protein: recombinant; tags: N-terminal GST; dsDNA, one strand shown
T1 sequence: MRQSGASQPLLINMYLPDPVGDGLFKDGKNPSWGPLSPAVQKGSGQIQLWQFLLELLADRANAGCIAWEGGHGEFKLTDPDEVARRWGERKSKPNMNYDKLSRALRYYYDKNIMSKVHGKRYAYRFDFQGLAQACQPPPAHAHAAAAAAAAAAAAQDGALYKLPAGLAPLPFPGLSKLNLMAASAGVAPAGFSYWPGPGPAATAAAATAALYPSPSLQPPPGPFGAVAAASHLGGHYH
Summary of the method: (§1)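 Human transcription factors carrying a GST fusion were produced in yeast, bound to glutathione beads, tagged with DNA barcodes and pooled together with a tag-only sample. Each pool was held with 200 nmole of a random double-stranded 16-mer DNA library in Tris/NaCl/DTT/glycerol buffer for 30 min at room temperature, then washed, crosslinked in 0.1% formaldehyde, proximity-ligated with BsaI/T4 ligase (1 h, 37 °C), PCR-amplified and sequenced on an Illumina NextSeq500. Binding signal is the read frequency of each hexamer for a given factor divided by its frequency in the tag-only sample.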

[2] = target: ETV5 (Homo sapiens, UniProt P41161 1-510); details: protein: recombinant; tags: N-terminal GST; dsDNA, one strand shown
Sequence of ETV5 (P41161 whole entry): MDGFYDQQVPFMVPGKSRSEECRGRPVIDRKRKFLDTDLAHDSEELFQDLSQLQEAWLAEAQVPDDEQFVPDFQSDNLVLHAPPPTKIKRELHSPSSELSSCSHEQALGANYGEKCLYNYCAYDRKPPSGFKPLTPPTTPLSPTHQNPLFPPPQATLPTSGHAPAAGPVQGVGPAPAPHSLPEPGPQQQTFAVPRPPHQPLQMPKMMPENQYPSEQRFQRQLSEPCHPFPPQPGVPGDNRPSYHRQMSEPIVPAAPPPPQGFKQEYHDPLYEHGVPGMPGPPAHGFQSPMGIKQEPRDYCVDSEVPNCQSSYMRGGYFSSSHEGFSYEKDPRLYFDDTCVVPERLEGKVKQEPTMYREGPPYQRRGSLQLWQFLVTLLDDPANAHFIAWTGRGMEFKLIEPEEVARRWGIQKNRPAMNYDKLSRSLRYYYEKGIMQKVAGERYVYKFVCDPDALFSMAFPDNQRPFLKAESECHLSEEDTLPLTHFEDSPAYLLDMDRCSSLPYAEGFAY
Summary of the method: as §1

[3] = target: HSF1 (Homo sapiens, UniProt Q00613 1-529); details: protein: recombinant; tags: N-terminal GST; chain copies: 3; dsDNA, one strand shown
Sequence of HSF1 (Q00613 whole entry): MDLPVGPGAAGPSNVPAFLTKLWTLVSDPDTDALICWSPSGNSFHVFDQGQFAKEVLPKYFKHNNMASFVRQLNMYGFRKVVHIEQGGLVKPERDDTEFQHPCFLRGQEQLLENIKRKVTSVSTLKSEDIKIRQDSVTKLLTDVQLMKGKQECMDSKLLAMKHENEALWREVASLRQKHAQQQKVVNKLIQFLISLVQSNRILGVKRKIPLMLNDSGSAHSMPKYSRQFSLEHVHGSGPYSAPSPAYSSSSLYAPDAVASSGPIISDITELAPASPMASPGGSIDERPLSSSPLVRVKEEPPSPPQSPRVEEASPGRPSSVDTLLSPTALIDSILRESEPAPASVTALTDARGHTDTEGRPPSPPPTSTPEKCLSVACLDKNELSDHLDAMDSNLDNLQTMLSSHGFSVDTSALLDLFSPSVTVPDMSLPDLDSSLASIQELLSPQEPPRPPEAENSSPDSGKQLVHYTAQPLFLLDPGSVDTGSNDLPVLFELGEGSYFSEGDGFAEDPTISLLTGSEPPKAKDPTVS
Summary of the method: as §1

[4] = target: T2, SPIC (Homo sapiens, UniProt Q8N5J4 1-248); details: protein: recombinant; tags: N-terminal GST; dsDNA, one strand shown
T2 sequence: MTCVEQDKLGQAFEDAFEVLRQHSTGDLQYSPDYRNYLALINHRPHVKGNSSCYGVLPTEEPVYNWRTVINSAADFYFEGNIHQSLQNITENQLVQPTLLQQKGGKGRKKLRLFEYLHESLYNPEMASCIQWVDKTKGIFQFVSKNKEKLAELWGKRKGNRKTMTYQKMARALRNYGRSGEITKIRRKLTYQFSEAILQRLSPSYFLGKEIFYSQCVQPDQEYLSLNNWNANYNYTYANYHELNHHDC
Summary of the method: as §1

[5] = target: ELF4 (Homo sapiens, UniProt Q99607 1-663); details: protein: recombinant; tags: N-terminal GST; dsDNA, one strand shown
Sequence of ELF4 (Q99607 whole entry): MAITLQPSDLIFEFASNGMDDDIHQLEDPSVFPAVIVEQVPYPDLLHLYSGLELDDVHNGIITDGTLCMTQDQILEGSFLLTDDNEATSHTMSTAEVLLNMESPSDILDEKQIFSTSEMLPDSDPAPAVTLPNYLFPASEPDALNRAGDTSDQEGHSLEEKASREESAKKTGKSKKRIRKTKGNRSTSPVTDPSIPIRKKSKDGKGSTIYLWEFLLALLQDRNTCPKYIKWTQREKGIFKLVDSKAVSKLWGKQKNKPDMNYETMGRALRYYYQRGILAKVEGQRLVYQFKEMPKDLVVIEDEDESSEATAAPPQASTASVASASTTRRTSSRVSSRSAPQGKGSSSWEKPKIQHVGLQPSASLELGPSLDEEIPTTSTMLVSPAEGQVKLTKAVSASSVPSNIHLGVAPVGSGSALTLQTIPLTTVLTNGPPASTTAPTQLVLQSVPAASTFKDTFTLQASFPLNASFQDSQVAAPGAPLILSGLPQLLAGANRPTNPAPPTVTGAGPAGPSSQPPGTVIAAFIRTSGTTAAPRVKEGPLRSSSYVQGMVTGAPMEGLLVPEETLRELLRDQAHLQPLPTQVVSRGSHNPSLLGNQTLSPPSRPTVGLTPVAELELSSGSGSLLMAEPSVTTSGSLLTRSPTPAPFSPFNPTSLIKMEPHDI
Summary of the method: as §1

[6] = target: T3, ELK4 (Homo sapiens, UniProt P28324-2 1-405); details: protein: recombinant; tags: N-terminal GST; dsDNA, one strand shown
T3 sequence: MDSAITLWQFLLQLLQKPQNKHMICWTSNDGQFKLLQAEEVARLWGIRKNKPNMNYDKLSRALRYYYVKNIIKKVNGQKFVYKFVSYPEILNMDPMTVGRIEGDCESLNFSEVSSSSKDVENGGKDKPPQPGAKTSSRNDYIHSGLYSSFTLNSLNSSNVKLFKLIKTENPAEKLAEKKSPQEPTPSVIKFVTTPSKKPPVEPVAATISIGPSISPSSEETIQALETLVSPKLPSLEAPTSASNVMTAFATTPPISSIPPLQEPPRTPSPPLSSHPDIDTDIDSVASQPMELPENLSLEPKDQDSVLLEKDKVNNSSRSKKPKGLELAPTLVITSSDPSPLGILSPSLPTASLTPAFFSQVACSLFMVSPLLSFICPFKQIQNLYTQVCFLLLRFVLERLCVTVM
Summary of the method: as §1

[7] = target: T4, ETV2 (Homo sapiens, UniProt O00321 1-342); details: protein: recombinant; tags: N-terminal GST; dsDNA, one strand shown
T4 sequence: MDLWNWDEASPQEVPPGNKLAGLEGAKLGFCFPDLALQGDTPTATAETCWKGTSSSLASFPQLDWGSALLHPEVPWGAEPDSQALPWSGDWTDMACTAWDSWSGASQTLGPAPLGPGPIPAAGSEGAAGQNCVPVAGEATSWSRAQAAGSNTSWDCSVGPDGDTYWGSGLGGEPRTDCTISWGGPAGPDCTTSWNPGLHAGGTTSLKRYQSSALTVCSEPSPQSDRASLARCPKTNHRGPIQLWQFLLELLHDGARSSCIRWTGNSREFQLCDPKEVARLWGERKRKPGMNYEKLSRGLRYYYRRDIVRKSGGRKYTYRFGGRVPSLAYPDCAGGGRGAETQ
Summary of the method: as §1

[8] = target: T5, ELF3 (Homo sapiens, UniProt P78545 1-371); details: protein: recombinant; tags: N-terminal GST; dsDNA, one strand shown
T5 sequence: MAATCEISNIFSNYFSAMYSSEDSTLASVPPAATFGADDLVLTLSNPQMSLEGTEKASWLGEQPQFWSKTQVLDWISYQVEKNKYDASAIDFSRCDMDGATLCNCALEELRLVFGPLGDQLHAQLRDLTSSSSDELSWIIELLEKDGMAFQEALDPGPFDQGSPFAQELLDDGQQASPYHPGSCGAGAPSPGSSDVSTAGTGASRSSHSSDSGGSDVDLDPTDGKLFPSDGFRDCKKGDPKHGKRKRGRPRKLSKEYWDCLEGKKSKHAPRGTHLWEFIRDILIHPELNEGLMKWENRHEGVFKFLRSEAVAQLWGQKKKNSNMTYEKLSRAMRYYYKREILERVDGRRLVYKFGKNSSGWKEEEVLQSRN
Summary of the method: as §1

[9] = target: CRX (Homo sapiens, UniProt O43186 1-299); details: protein: recombinant; tags: N-terminal GST; dsDNA, one strand shown
Sequence of CRX (O43186 whole entry): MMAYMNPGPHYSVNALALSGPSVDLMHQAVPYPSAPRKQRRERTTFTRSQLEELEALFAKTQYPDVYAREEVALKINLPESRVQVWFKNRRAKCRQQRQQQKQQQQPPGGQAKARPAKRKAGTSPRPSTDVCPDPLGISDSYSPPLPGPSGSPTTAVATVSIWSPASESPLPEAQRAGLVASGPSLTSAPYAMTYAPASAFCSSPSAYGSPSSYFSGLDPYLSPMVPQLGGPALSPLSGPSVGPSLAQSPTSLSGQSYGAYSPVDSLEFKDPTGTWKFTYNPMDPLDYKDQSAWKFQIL
Summary of the method: as §1

[10] = target: ETV1 (Homo sapiens, UniProt P50549 1-477); details: protein: recombinant; tags: N-terminal GST; dsDNA, one strand shown
Sequence of ETV1 (P50549 whole entry): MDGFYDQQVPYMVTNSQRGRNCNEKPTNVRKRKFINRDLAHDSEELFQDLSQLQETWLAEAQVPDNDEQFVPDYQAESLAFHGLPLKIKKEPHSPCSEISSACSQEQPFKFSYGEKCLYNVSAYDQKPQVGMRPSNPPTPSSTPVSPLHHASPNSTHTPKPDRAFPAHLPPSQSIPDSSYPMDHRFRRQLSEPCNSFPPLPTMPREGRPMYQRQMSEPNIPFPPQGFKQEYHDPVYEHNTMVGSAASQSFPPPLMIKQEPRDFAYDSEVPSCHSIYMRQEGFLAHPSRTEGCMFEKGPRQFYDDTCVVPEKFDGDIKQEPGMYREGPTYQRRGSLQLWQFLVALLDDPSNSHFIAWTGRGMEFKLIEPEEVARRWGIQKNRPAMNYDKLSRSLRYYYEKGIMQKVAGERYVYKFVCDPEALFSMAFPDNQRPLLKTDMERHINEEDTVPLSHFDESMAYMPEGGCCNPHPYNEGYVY
Summary of the method: as §1

Sequence | binding signal [1] | binding signal [2] | binding signal [3] | binding signal [4] | binding signal [5] | binding signal [6] | binding signal [7] | binding signal [8] | binding signal [9] | binding signal [10]
AACTCA | 1.26 fold enrichment (6-mer frequency, TF over GST control) | 1.25 fold enrichment (6-mer frequency, TF over GST control) | 1.14 fold enrichment (6-mer frequency, TF over GST control) | 1.2 fold enrichment (6-mer frequency, TF over GST control) | 1.27 fold enrichment (6-mer frequency, TF over GST control) | 1.21 fold enrichment (6-mer frequency, TF over GST control) | 1.22 fold enrichment (6-mer frequency, TF over GST control) | 1.15 fold enrichment (6-mer frequency, TF over GST control) | 1.12 fold enrichment (6-mer frequency, TF over GST control) | 1.24 fold enrichment (6-mer frequency, TF over GST control)
CTCTCG | 1.3 fold enrichment (6-mer frequency, TF over GST control) | 1.32 fold enrichment (6-mer frequency, TF over GST control) | 1.99 fold enrichment (6-mer frequency, TF over GST control) | 1.3 fold enrichment (6-mer frequency, TF over GST control) | 1.45 fold enrichment (6-mer frequency, TF over GST control) | 1.41 fold enrichment (6-mer frequency, TF over GST control) | 1.73 fold enrichment (6-mer frequency, TF over GST control) | 1.65 fold enrichment (6-mer frequency, TF over GST control) | 1.32 fold enrichment (6-mer frequency, TF over GST control) | 1.47 fold enrichment (6-mer frequency, TF over GST control)
CTACAC | 1.27 fold enrichment (6-mer frequency, TF over GST control) | 1.26 fold enrichment (6-mer frequency, TF over GST control) | 1.11 fold enrichment (6-mer frequency, TF over GST control) | 1.32 fold enrichment (6-mer frequency, TF over GST control) | 1.17 fold enrichment (6-mer frequency, TF over GST control) | 1.23 fold enrichment (6-mer frequency, TF over GST control) | 1.19 fold enrichment (6-mer frequency, TF over GST control) | 1.39 fold enrichment (6-mer frequency, TF over GST control) | 1.05 fold enrichment (6-mer frequency, TF over GST control) | 1.28 fold enrichment (6-mer frequency, TF over GST control)
GATGAC | 1.47 fold enrichment (6-mer frequency, TF over GST control) | 1.49 fold enrichment (6-mer frequency, TF over GST control) | 1.27 fold enrichment (6-mer frequency, TF over GST control) | 1.15 fold enrichment (6-mer frequency, TF over GST control) | 1.56 fold enrichment (6-mer frequency, TF over GST control) | 1.42 fold enrichment (6-mer frequency, TF over GST control) | 1.35 fold enrichment (6-mer frequency, TF over GST control) | 1.48 fold enrichment (6-mer frequency, TF over GST control) | 1.26 fold enrichment (6-mer frequency, TF over GST control) | 1.55 fold enrichment (6-mer frequency, TF over GST control)
GTATCC | 2.08 fold enrichment (6-mer frequency, TF over GST control) | 2.05 fold enrichment (6-mer frequency, TF over GST control) | 1.14 fold enrichment (6-mer frequency, TF over GST control) | 1.96 fold enrichment (6-mer frequency, TF over GST control) | 1.85 fold enrichment (6-mer frequency, TF over GST control) | 1.74 fold enrichment (6-mer frequency, TF over GST control) | 1.78 fold enrichment (6-mer frequency, TF over GST control) | 1.69 fold enrichment (6-mer frequency, TF over GST control) | 1.22 fold enrichment (6-mer frequency, TF over GST control) | 1.86 fold enrichment (6-mer frequency, TF over GST control)
GTTCTG | 1.03 fold enrichment (6-mer frequency, TF over GST control) | 1.08 fold enrichment (6-mer frequency, TF over GST control) | 1.84 fold enrichment (6-mer frequency, TF over GST control) | 1.1 fold enrichment (6-mer frequency, TF over GST control) | 1.14 fold enrichment (6-mer frequency, TF over GST control) | 1.3 fold enrichment (6-mer frequency, TF over GST control) | 1.09 fold enrichment (6-mer frequency, TF over GST control) | 1.12 fold enrichment (6-mer frequency, TF over GST control) | 1.01 fold enrichment (6-mer frequency, TF over GST control) | 1.1 fold enrichment (6-mer frequency, TF over GST control)
TGGCAT | 1.3 fold enrichment (6-mer frequency, TF over GST control) | 1.13 fold enrichment (6-mer frequency, TF over GST control) | 1.26 fold enrichment (6-mer frequency, TF over GST control) | 1.24 fold enrichment (6-mer frequency, TF over GST control) | 1.18 fold enrichment (6-mer frequency, TF over GST control) | 1.21 fold enrichment (6-mer frequency, TF over GST control) | 1.37 fold enrichment (6-mer frequency, TF over GST control) | 1.24 fold enrichment (6-mer frequency, TF over GST control) | 1.21 fold enrichment (6-mer frequency, TF over GST control) | 1.18 fold enrichment (6-mer frequency, TF over GST control)

From publication PMC7862700, “An all-to-all approach to the identification of sequence-specific readers for epigenetic DNA modifications on cytosine”
